The record followed here is PubChem BioAssay (NCATS).

Inconclusive results are not listed. A call without a number means that no potency is given here. A number with no mark means an inactive call. Calls of active or inactive are those of the source. Calls follow the shape of the full dose curve. Square brackets hold non-standard residues; d marks the D form. Peptide text beside a SMILES is read from it. * marks the point of attachment. Sta = CC(C)C[C@H](N)[C@@H](O)CC(=O)O; Isovaleryl = CC(C)CC(=O)*
Potency is read from the fitted curve at half-maximal effect.

A short description of this experiment: Cytotoxicity counterscreen for inhibitors of SARS-CoV-2 cell entry (AID 1645845). Also: nearly all actives have a fitted effect of over 50% in size. Conditions: cell viability (SARS-CoV-2 entry assay cells); series mostly up to 57.1 µM; activity change, negative = cytotoxicity: at the top concentration. Put shortly:
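Counterscreen run in the same HEK293-ACE2 line as the pseudotyped-particle entry assay, without particles. Viability after 48 h at 37 C was read as ATP luminescence, scaled between cell-containing and cell-free wells.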
A general note: The purpose of a counterscreen is to sort out artefacts and off-target activity.
For the molecule `C=CC[N+]1([C@H]2C[C@H]3[C@@H]4CC[C@H]5C[C@H](OC(C)=O)[C@@H](N6CCCCC6)C[C@]5(C)[C@H]4CC[C@]3(C)[C@H]2OC(=O)CC)CCCCC1`, the “activity change, negative = cytotoxicity” value was -10.4%.

Take `C[C@]12CC[C@@H]3c4ccc(O)cc4CC[C@H]3[C@@H]1CC[C@@H]2OC(=O)CCC1CCCC1`: the “activity change, negative = cytotoxicity” value was 4.14%. `CC(C)c1cc2c(cc1S(=O)(=O)O)[C@@]1(C)CCC[C@@](C)(C(=O)O)[C@@H]1CC2`: the call was inactive. Consider `C#CCN(C)Cc1ccccc1`, for which the “activity change, negative = cytotoxicity” value is 3.01%.

`CC(=O)N(CC(=O)N(C)C)c1ccccc1`: the “activity change, negative = cytotoxicity” value is 4.98%. Consider `Brc1c(NC2=NCCN2)ccc2nccnc12`, for which the molecule was called inactive. Consider `CCN1CCCC(OC(=O)C(c2ccccc2)c2ccccc2)C1` (centres undefined), for which the “activity change, negative = cytotoxicity” value is -19.7%. For the molecule `CCn1cc(C(=O)O)c(=O)c2cc(F)c(N3CCNCC3)nc21`, the “activity change, negative = cytotoxicity” value was 2.03%. In the case of `Cn1c(=O)c2c(ncn2C)n(C)c1=O`, the Potency result is “inactive”.

For the molecule `O=c1ccc2ccccc2o1`, the call was inactive. Same read-out and setting: the entry for `CCN(CC)C(=O)c1cccc(C)c1` is “inactive”. On to `COc1ccc2cc1Oc1ccc(cc1)C[C@H]1c3c(cc4c(c3Oc3cc5c(cc3OC)CCN(C)[C@@H]5C2)OCO4)CCN1C`, for which the Potency was 14.1 µM (active).

`CC(C)CC(=O)N[C@H](C(=O)N[C@H](C(=O)N[C@@H](CC(C)C)[C@@H](O)CC(=O)N[C@@H](C)C(=O)N[C@@H](CC(C)C)[C@@H](O)CC(=O)O)C(C)C)C(C)C` (Isovaleryl-VV[Sta]A[Sta]-OH): the outcome was inactive. As to `NC(=O)CCCCC1CCSS1` (centres undefined), the “activity change, negative = cytotoxicity” value was 1.22%. Take `CCOCCOC(=O)/C=C/c1ccc(OC)cc1`: the molecule was called inactive.

Consider `NC(N)=N/N=C/c1c(Cl)cccc1Cl`, for which the molecule was called inactive. Take `N=C(N)c1ccc(OCCCOc2ccc(C(=N)N)cc2)cc1`: the “activity change, negative = cytotoxicity” value was -2.35%.

For `C1CCN2C[C@@H]3C[C@@H](CN4CCCC[C@@H]34)[C@H]2C1`, the “activity change, negative = cytotoxicity” value was 4.19%. Consider `Cc1[nH]c(=O)c(C#N)cc1-c1ccc2nccn2c1`, for which the “activity change, negative = cytotoxicity” value was -2.95%.

For `CN(Cc1ccc(C(C)(C)C)cc1)Cc1cccc2ccccc12`, the “activity change, negative = cytotoxicity” value was -22.3%. For `CCN(CC)CCOc1ccc(Cc2ccccc2)cc1`, the result was inactive. Take `CCOc1c(N2CCOCC2)cnn(C)c1=O`: the “activity change, negative = cytotoxicity” value is 4.62%. Take `CCN(CC)C(=O)N1CCN(C)CC1`: the call was inactive. As to `C[N+]1(CC2COC(c3ccccc3)(C3CCCCC3)O2)CCCCC1` (centres undefined), the “activity change, negative = cytotoxicity” value is -12.8%. Consider `COc1ccnc2c1CCCCC2S(=O)c1nc2ccccc2[nH]1` (centres undefined), for which the outcome was inactive.

In the case of `C[C@]1(Cn2ccnn2)[C@H](C(=O)O)N2C(=O)C[C@H]2S1(=O)=O`, the molecule was classed as inactive. Regarding `CCC(=O)c1ccc(O)cc1`, the result was inactive. For `c1ccc2[nH]c(-c3cscn3)nc2c1`, the Potency result is “inactive”. As for `CC(C)(C)CC(=O)OCC(=O)[C@@]1(O)CC[C@H]2[C@@H]3CCC4=CC(=O)C=C[C@]4(C)[C@H]3[C@@H](O)C[C@@]21C`, the call was inactive. As to `O=c1cc(CO)occ1O`, the “activity change, negative = cytotoxicity” value is 3.48%. On to `Nc1nc2ncc(CNc3ccc(C(=O)N[C@@H](CCC(=O)O)C(=O)O)cc3)nc2c(=O)[nH]1`, for which the molecule was classed as inactive. Turning to `CC(C(=O)O)c1ccc(CC2CCCC2=O)cc1` (centres undefined), the “activity change, negative = cytotoxicity” value is -0.543%. With `COc1nc(C)nc(Cl)c1NC1=NCCN1`, the molecule was called inactive.

For the molecule `CCCn1cnc2c1c(=O)n(CCCCC(C)=O)c(=O)n2C`, the call was inactive. On to `CC(C(O)c1ccc(O)cc1)N1CCC(Cc2ccccc2)CC1` (centres undefined), for which the outcome was inactive. For `Nc1ccc(S(=O)(=O)Nc2cnc3ccccc3n2)cc1`, the result was inactive.

As for `CCn1cc(C(=O)O)c(=O)c2cc(F)c(N3CCN(C)CC3)cc21`, the “activity change, negative = cytotoxicity” value is -13.5%. With `CCC(=O)Oc1ccc2c(c1)CC[C@@H]1[C@@H]2CC[C@@]2(C)[C@H]1C[C@@H](OC(=O)CC)[C@@H]2OC(=O)CC`, the outcome was inactive.

Consider `CCOC(=O)[C@H](CCc1ccccc1)N[C@@H](C)C(=O)N1C(=O)N(C)C[C@H]1C(=O)O`, for which the result was inactive.
